Values joined by “and” are separate entries in the source; they are usually repeats but may differ in a detail not shown here. Identical values can stand only once. Records with an inconclusive call do not appear. Where a structure was tested more than once in an assay, its records may differ in their call. Active and inactive are the calls of the source. Calls follow the shape of the dose curve; as a rule, active = well fitted curve in the direction sought with a large enough effect in the repeat runs; inconclusive = weak or mixed curves; inactive = no such curve, though single readings can be large; an effect the other way counts as inactive or inconclusive.
Columns and labels:
[1] = qHTS RealTime-Glo MT Cell Viability Assay in HepG2 cells - 40 hour (AID 1224870); also: nearly all actives have a fitted effect of over 50% in size; also: potency is read from the fitted curve at half-maximal effect
Outline: (§1)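 HepG2 cells mixed with RealTime-Glo MT reagents (NanoLuc plus cell-permeant prosubstrate) were seeded at 600 cells/well, incubated 5 h at 37 C/5% CO2, then pinned with compounds in DMSO; nonlytic luminescence tracked viability during 40 h treatment.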

[2] = A CellTox Green Cytotoxicity Assay to monitor cytotoxicity in HEK293 cells - 40 hour (AID 1224871); also: nearly all actives have a fitted effect of over 45% in size; also: potency is read from the fitted curve at half-maximal effect
Outline: (§2)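 Real-time, in one plate: 600 HEK293 cells/well with dead-cell DNA dye, pinned compound after 5 h, 37 C incubation over 40 h; viable cells give no appreciable fluorescence.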

[3] = qHTS RealTime-Glo MT Cell Viability Assay in HEK293 cells - 16 hour (AID 1224872); also: nearly all actives have a fitted effect of over 50% in size; also: potency is read from the fitted curve at half-maximal effect
Outline: (§3)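 Reads taken at 0, 8, 16, 24, 32 and 40 h from the same wells. HEK293 cells (600/well) carried RealTime-Glo reagents from seeding, with compound added after a 5 h settle at 37 C.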

[4] = qHTS RealTime-Glo MT Cell Viability Assay in HepG2 cells - 8 hour (AID 1224873); also: nearly all actives have a fitted effect of over 55% in size; also: potency is read from the fitted curve at half-maximal effect
Outline: as §1

[5] = qHTS RealTime-Glo MT Cell Viability Assay in HEK293 cells - 40 hour (AID 1224874); settings: RealTime-Glo luminescence; max response: stronger effect = lower value; also: nearly all actives have a fitted effect of over 50% in size; also: potency is read from the fitted curve at half-maximal effect
Outline: (§4)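 Kinetic, non-lysing viability readout. Seed HEK293 (600/well) with reagent, incubate 5 h at 37 C/5% CO2, pin 23 nL compound in DMSO, incubate at 37 C, read luminescence at 0, 8, 16, 24, 32, 40 h.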

[6] = A CellTox Green Cytotoxicity Assay to monitor cytotoxicity in HEK293 cells - 24 hour (AID 1224875); also: series mostly up to about 77 µM; nearly all actives have a fitted effect of over 45% in size
Outline: as §2

[7] = A CellTox Green Cytotoxicity Assay to monitor cytotoxicity in HepG2 cells - 16 hour (AID 1224876); also: nearly all actives have a fitted effect of over 45% in size; also: potency is read from the fitted curve at half-maximal effect
Outline: (§5)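 Cytotoxicity was tracked as dead-cell DNA fluorescence in HepG2 cells treated with test compounds at 37 C; each time-point value comes from one kinetic series spanning 0, 8, 16, 24, 32 and 40 h.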

[8] = qHTS RealTime-Glo MT Cell Viability Assay in HepG2 cells - 32 hour (AID 1224877); also: nearly all actives have a fitted effect of over 55% in size; also: potency is read from the fitted curve at half-maximal effect
Outline: (§6)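 HepG2 suspension premixed with RealTime-Glo reagents is plated at 600 cells per well and left 5 h at 37 C/5% CO2. Compounds in DMSO then go in, and bioluminescence reflecting viable cell number is recorded over 40 h.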

[9] = A CellTox Green Cytotoxicity Assay to monitor cytotoxicity in HepG2 cells - 24 hour (AID 1224878); also: nearly all actives have a fitted effect of over 45% in size; also: potency is read from the fitted curve at half-maximal effect
Outline: as §5

[10] = A CellTox Green Cytotoxicity Assay to monitor cytotoxicity in HepG2 cells - 40 hour (AID 1224879); also: nearly all actives have a fitted effect of over 40% in size; also: potency is read from the fitted curve at half-maximal effect
Outline: as §5

[11] = qHTS RealTime-Glo MT Cell Viability Assay in HEK293 cells - 0 hour (AID 1224880)
Outline: as §4

[12] = A CellTox Green Cytotoxicity Assay to monitor cytotoxicity in HEK293 cells - 32 hour (AID 1224881); also: nearly all actives have a fitted effect of over 40% in size
Outline: as §2

[13] = A CellTox Green Cytotoxicity Assay to monitor cytotoxicity in HepG2 cells - 0 hour (AID 1224882); also: nearly all actives have a fitted effect of over 35% in size
Outline: as §5

[14] = A CellTox Green Cytotoxicity Assay to monitor cytotoxicity in HepG2 cells - 32 hour (AID 1224883); also: nearly all actives have a fitted effect of over 50% in size; also: potency is read from the fitted curve at half-maximal effect
Outline: as §5

[15] = A CellTox Green Cytotoxicity Assay to monitor cytotoxicity in HEK293 cells - 8 hour (AID 1224884); also: nearly all actives have a fitted effect of over 35% in size; also: potency is read from the fitted curve at half-maximal effect
Outline: as §2

[16] = qHTS RealTime-Glo MT Cell Viability Assay in HepG2 cells - 16 hour (AID 1224885); also: nearly all actives have a fitted effect of over 50% in size; also: potency is read from the fitted curve at half-maximal effect
Outline: as §6

[17] = qHTS RealTime-Glo MT Cell Viability Assay in HEK293 cells - 24 hour (AID 1224886); also: nearly all actives have a fitted effect of over 50% in size; also: potency is read from the fitted curve at half-maximal effect
Outline: as §3

[18] = qHTS RealTime-Glo MT Cell Viability Assay in HEK293 cells - 8 hour (AID 1224887); also: nearly all actives have a fitted effect of over 50% in size; also: potency is read from the fitted curve at half-maximal effect
Outline: as §4

[19] = A CellTox Green Cytotoxicity Assay to monitor cytotoxicity in HEK293 cells - 16 hour (AID 1224888); also: nearly all actives have a fitted effect of over 35% in size
Outline: as §2

[20] = qHTS RealTime-Glo MT Cell Viability Assay in HepG2 cells - 0 hour (AID 1224889); also: nearly all actives have a fitted effect of over 50% in size
Outline: as §6
% is scaled to controls: 0 for no effect and ±100 for the full control effect.

CCc1ccccc1O
inactive: Potency [1] | Potency [3] | Potency [4] | max response [5] -2.02% | Potency [6] | Potency [7] | Potency [8] | Potency [9] | Potency [10] | Potency [11] | Potency [12] | Potency [13] | Potency [14] | Potency [15] | Potency [16] | Potency [17] | Potency [18] | Potency [19] | Potency [20]
54.7 µM (active) and inactive: Potency [2]

CC1=CC[C@H]2C[C@@H]1C2(C)C
inactive: Potency [1] | Potency [2] | Potency [3] | Potency [4] | max response [5] 0.867% and -1.12% | Potency [6] | Potency [7] | Potency [8] | Potency [9] | Potency [10] | Potency [11] | Potency [12] | Potency [13] | Potency [14] | Potency [15] | Potency [16] | Potency [17] | Potency [18] | Potency [19] | Potency [20]

CCCCCCOC(C)=O
inactive: Potency [1] | Potency [2] | Potency [3] | Potency [4] | max response [5] 0.539% and -29.1% | Potency [6] | Potency [7] | Potency [8] | Potency [9] | Potency [10] | Potency [11] | Potency [12] | Potency [13] | Potency [14] | Potency [15] | Potency [16] | Potency [17] | Potency [18] | Potency [19] | Potency [20]

CCCCCCCCCCCCN
inactive: max response [5] 3.89% and -9.66% | Potency [11] | Potency [13] | Potency [20]
inactive and 49 µM (active): Potency [2] | Potency [15]
inactive and 38.9 µM (active): Potency [3] | Potency [17] | Potency [18]
inactive and 24.5 µM (active): Potency [8] | Potency [16]
inactive and 19.5 µM (active): Potency [7] | Potency [9]
inactive and 34.7 µM (active): Potency [1]
active: Potency [5] 43.6 µM
inactive and 21.9 µM (active): Potency [4] | Potency [10] | Potency [14]

O=C(O)c1ccc([N+](=O)[O-])cc1
inactive: Potency [1] | Potency [2] | Potency [3] | Potency [4] | max response [5] 2.62% and 0.789% | Potency [6] | Potency [7] | Potency [8] | Potency [9] | Potency [10] | Potency [11] | Potency [12] | Potency [13] | Potency [14] | Potency [15] | Potency [16] | Potency [17] | Potency [18] | Potency [19] | Potency [20]

CCc1ccc(O)cc1
inactive: Potency [1] | Potency [2] | Potency [3] | Potency [4] | max response [5] 3.14% and 3.17% | Potency [6] | Potency [7] | Potency [8] | Potency [9] | Potency [10] | Potency [11] | Potency [12] | Potency [13] | Potency [14] | Potency [15] | Potency [16] | Potency [17] | Potency [18] | Potency [19] | Potency [20]

— PubChem BioAssay (Tox21)
